The text below walks through data of PubChem BioAssay (NCATS).

For experiment [1], the target named is Peptidyl-prolyl cis-trans isomerase NIMA-interacting 1 (Homo sapiens) (UniProt Q13526). Description: qHTS Validation Assay to Find Inhibitors of Pin1 (AID 504536; active = well fitted inhibition curve with a large enough effect in the polarisation, with a control signal flat, not every such curve was filed as active; the % refers to the polarisation;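 note: 0% = full Pin1 enzyme wells and -100% = no-enzyme wells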). The note with it: Pin1 fluorescence polarization peptide binding assay; series mostly up to 57.5 µM. In short, it runs like this:
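Fluorescence polarization competition: compounds (titration) displace HiFluor-488-labeled Pin1-1b peptide from Pin1 (0.3 uM final) in pH 7.5 HEPES buffer with DTT, 10 min at room temperature; %Activity normalized to no-enzyme wells, curves fitted.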
(qHTS replaces the single test concentration by a dilution series.)

Experiment [2] addresses Phosphoglycerate kinase, glycosomal (Trypanosoma brucei brucei) (UniProt P07378). Description: qHTS Validation Assay to Find Inhibitors of Phosphoglycerate Kinase (AID 504547).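 Note: control wells lack PGK and mark full inhibition.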 The note with it: enzymatic PGK inhibition, coupled luminescence read-out; series mostly up to 57.5 µM. The gist of the method: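 Compounds are pinned into the substrate/PGK mixture, and GAPDH (100nM final) is added to start the reaction by producing 1,3-BPG. After 60 minutes at room temperature, Kinase-Glo Plus is added and luminescence is measured 10 minutes later.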

Experiment [3] addresses phosphoglycerate mutase (Leishmania major) (UniProt Q4Q090). The experiment can be described thus: qHTS Validation Assay to Find Inhibitors of Phosphoglycerate Mutase (AID 504548). Note: % is set by controls: 0 for no effect and ±100 for the full control effect. The note with it: biochemical enzyme activity; series mostly up to 57.5 µM. The gist of the method:
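Lm PGAM 1.25nM final; 100 mM TEA pH 7.6, 5 mM MgCl2, 0.01% Tween-20; 45 min RT; Kinase-GloPlus, 10 min; end-point luminescence. Enzyme-free wells as negative controls.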

The nature of experiment [4]: qHTS for Inhibitors of ATXN expression: Validation of Cytotoxic Assay (AID 588349). Note: % is set by controls: 0 for no effect and ±100 for the full control effect. To be noted: cytotoxicity counter-screen for ATXN expression inhibitors, cell viability; series mostly up to 57.1 µM. In short, it runs like this:
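Titrated compounds are added to cultured HEK293 cells, which are then held at 37 degrees C for 72 hr; loss of intracellular ATP, measured with CellTiter Glo, indicates toxicity.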

The nature of experiment [5]: qHTS for Inhibitors of ATXN expression: Validation (AID 588378). Note: % is set by controls: 0 for no effect and ±100 for the full control effect; nearly all actives have a fitted effect of over 75% in size. The note with it: cell-based ATXN2 expression reporter assay, luminescence; series mostly up to 57.1 µM. The gist of the method:
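Compounds were pinned onto attached HEK293 cells carrying an ATXN2-firefly luciferase construct and incubated 24 hrs at 37 degrees C. Each well then received a fluorescent viability reagent followed by luciferase substrate for end-point luminescence.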

In experiment [6] the target is Bile acid receptor (Homo sapiens) (UniProt Q96RI1). Description: qHTS assay for small molecule antagonists of farnesoid X receptor signaling (AID 588526; calls by dose curve; note: % is set by controls: 0 for no effect and ±100 for the full control effect). To be noted: HEK293T FXR-UAS-bla, beta-lactamase ratio, antagonist mode; series mostly up to 76.7 µM. In short, it runs like this: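 Antagonist mode: titrated compounds tested against chenodeoxycholic acid stimulation (normalized to 50 uM CDCA and DMSO) in GeneBLAzer HEK293T cells for 16 h. Beta-lactamase read by CCF4 fluorescence; IC50 from Hill fits.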

Experiment [7] has as its target Glucocorticoid receptor (Homo sapiens) (UniProt P04150). The experiment can be described thus: qHTS assay for small molecule agonists of glucocorticoid receptor signaling (AID 588532; active = well fitted curve in the direction sought with a large enough effect in the signal ratio, with a control signal flat; the % refers to the signal ratio;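 note: 100% = dexamethasone at 0.1 µM and 0% = DMSO only wells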). The note with it: HeLa MMTV-bla, beta-lactamase ratio, agonist, 18 h; stronger effect = higher value; percent of dexamethasone control, DMSO zero. In short, it runs like this:
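Cells were plated and rested 3-5 h at 37 C, compounds were added in titration and incubated 18 h, then CCF4 substrate was loaded for 2 h at RT before reading blue/green fluorescence. EC50 came from Hill-equation fitting.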

Experiment [8] in a line: qHTS assay for small molecule antagonists of peroxisome proliferator-activated receptor delta signaling (AID 588535).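 Note: cells co-treated with a PPAR-delta agonist as stimulator during compound exposure.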 To be noted: HEK293T PPARd-UAS-bla, beta-lactamase FRET ratio, 18 h; 460 nm channel. In short, it runs like this: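 Fluorescence from CCF4-loaded GeneBLAzer PPAR-delta-UAS-bla HEK293T cells (2 hrs RT loading) quantified reporter inhibition after an 18 hr, 37 C compound exposure across a titration.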

Experiment [9] addresses Peroxisome proliferator-activated receptor gamma (Homo sapiens) (UniProt P37231). Description: qHTS assay for small molecule antagonists of peroxisome proliferator-activated receptor gamma signaling (AID 588537; active = well fitted inhibition curve with a large enough effect in the signal ratio, with a control signal flat, not every such curve was filed as active; the % refers to the signal ratio;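 note: reporter cells co-stimulated with 50 nM rosiglitazone agonist during compound treatment; % of control where 0% means no effect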). The note with it: HEK293 PPARg-UAS-bla, beta-lactamase ratio, antagonist mode; series mostly up to 76.8 µM. In short, it runs like this:
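Fluorescence at 460 and 530 nm (405 nm excitation) reported beta-lactamase cleavage of CCF4 after 2 h room-temperature loading. HEK293 reporter cells in 1% charcoal/dextran-treated FBS had received compound and rosiglitazone for 16 h.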

The target of experiment [10] is Ubiquitin carboxyl-terminal hydrolase 1 (Homo sapiens) (UniProt O94782). The experiment can be described thus: Inhibitors of USP1/UAF1: Pilot qHTS (AID 504865).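 Note: rhodamine fluorescence freed from ubiquitin-rhodamine substrate followed over time; top concentration of the series differs between compounds; % is set by controls: 0 for no effect and ±100 for the full control effect; nearly all actives have a fitted effect of over 35% in size.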 To be noted: purified USP1/UAF1, Ub-rhodamine cleavage fluorescence; series mostly up to 114 µM. The gist of the method:
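In 50mM HEPES pH 7.8 containing 0.5mM EDTA, 1mM TCEP, 0.1 mg/ml BSA and 0.01% Tween-20, 1nM USP1/UAF1 is exposed to compound for 15 min, then Ub-Rho (150nM final) is added and fluorescence is read over time.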

For experiment [11], the target named is Estrogen receptor (Homo sapiens) (UniProt P03372). The experiment can be described thus: qHTS assay for small molecule antagonists of estrogen receptor alpha signaling (AID 588513; active = well fitted curve in the direction sought with a large enough effect in the signal ratio, with a control signal flat, not every such curve was filed as active; the % refers to the signal ratio; note: % is set by controls: 0 for no effect and ±100 for the full control effect). The note with it: ER-alpha-UAS-bla HEK293, beta-lactamase ratio, antagonist mode; series mostly up to 76.9 µM. In short, it runs like this: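 Fluorescence from CCF4 substrate after 2 h at room temperature gave reporter activity; cells had been exposed to compound and 0.5nM 17-beta-estradiol for 18 h at 37 C. Hill-equation fitting yielded IC50 and maximal response.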

Experiment [12] shares this target. Description: qHTS assay for small molecule agonists of estrogen receptor alpha signaling (AID 588514; calls by dose curve;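 note: 0% = vehicle only and 100% = reference agonist; nearly all actives have a fitted effect of over 70% in size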). To be noted: ER-alpha-UAS-bla HEK293, beta-lactamase ratio, 18 h, percent of full estradiol response, vehicle zero; series mostly up to 76.8 µM. The gist of the method:
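Efficacy is expressed against 20 nM 17-beta-estradiol (100%) and DMSO basal (0%); EC50 from Hill equation. Assay: beta-lactamase reporter in ER-alpha-UAS-bla HEK 293 cells, 18 h compound incubation, CCF4 detection.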

Experiment [13] addresses Glucocorticoid receptor (Homo sapiens) (UniProt P04150). Description: qHTS assay for small molecule antagonists of glucocorticoid receptor signaling (AID 588533; active = well fitted inhibition curve with a large enough effect in the signal ratio, with a control signal flat, not every such curve was filed as active; the % refers to the signal ratio; note: % is set by controls: 0 for no effect and ±100 for the full control effect). To be noted: HeLa MMTV-bla, GRE beta-lactamase ratio, antagonist mode, 18 h; series mostly up to 76.8 µM. In short, it runs like this:
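Antagonist-mode qHTS: compound titrations added to GRE-bla HeLa cells, then dexamethasone 2 nM final; 18 h, 37 C. CCF4 FRET fluorescence normalized to dexamethasone and DMSO; IC50 from Hill fit.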

For experiment [14], the target named is Peroxisome proliferator-activated receptor gamma (Homo sapiens) (UniProt P37231). The experiment can be described thus: qHTS assay for small molecule agonists of peroxisome proliferator-activated receptor gamma signaling (AID 588536; active = well fitted curve in the direction sought with a large enough effect in the signal ratio, with a control signal flat, not every such curve was filed as active; the % refers to the signal ratio;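 note: 0% = DMSO basal wells and 100% = rosiglitazone at 2 µM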). The note with it: HEK293 PPARg-UAS-bla, beta-lactamase ratio, 16 h, percent of rosiglitazone response, DMSO as zero; series mostly up to 76.7 µM. The gist of the method:
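Compound treatment: 16 h, 37 C, HEK293 GeneBLAzer cells. Detection: CCF4, 2 h RT. Values: Hill-fit EC50, efficacy as % of 2 uM rosiglitazone.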

The target in experiment [15] is Vitamin D3 receptor (Homo sapiens) (UniProt P11473). The experiment can be described thus: qHTS assay for small molecule antagonists of vitamin D receptor signaling (AID 588541; calls by dose curve). To be noted: HEK293T VDR-UAS-bla, beta-lactamase ratio, antagonist mode; series mostly up to 76.7 µM. The gist of the method:
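VDR-UAS-bla HEK293T cells in 2% charcoal-stripped FBS were stimulated with 1-alpha,25-dihydroxyvitamin D3 (3 nM final) plus compound for 16 h at 37 C. The beta-lactamase CCF4 readout was normalized to 50 nM agonist and DMSO, and Hill fits gave IC50.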

For experiment [16] the target is unchanged. The experiment can be described thus: qHTS assay for small molecule agonists of vitamin D receptor signaling (AID 588543; calls by dose curve;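 note: 0% = DMSO basal and 100% = reference agonist control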). The note with it: HEK293T VDR-UAS-bla, beta-lactamase ratio, 16 h; series mostly up to 76.8 µM. In short, it runs like this:
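Reporter cells (HEK293T, VDR-UAS-bla) were seeded in medium with 2% charcoal-stripped serum and incubated 5 h, then compounds in concentration series were added for 16 h at 37 °C. Stimulation was scaled between DMSO basal and 50 nM 1α,25-dihydroxyvitamin D3.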

“And” between values parts separate entries of the source, which are not always exact repeats. Identical values can stand only once. Results filed as inconclusive are left out. The source made the active and inactive calls. Unless noted, calls come from the whole dose curve; as a rule, active = well fitted curve in the direction sought with a large enough effect; inconclusive = small, poorly fitted or top-dose-only effect, or another doubt; inactive = no such curve, though single readings can be large; an effect the other way counts as inactive or inconclusive.

Chain of Estrogen receptor (Homo sapiens) (P03372 whole entry, looked up): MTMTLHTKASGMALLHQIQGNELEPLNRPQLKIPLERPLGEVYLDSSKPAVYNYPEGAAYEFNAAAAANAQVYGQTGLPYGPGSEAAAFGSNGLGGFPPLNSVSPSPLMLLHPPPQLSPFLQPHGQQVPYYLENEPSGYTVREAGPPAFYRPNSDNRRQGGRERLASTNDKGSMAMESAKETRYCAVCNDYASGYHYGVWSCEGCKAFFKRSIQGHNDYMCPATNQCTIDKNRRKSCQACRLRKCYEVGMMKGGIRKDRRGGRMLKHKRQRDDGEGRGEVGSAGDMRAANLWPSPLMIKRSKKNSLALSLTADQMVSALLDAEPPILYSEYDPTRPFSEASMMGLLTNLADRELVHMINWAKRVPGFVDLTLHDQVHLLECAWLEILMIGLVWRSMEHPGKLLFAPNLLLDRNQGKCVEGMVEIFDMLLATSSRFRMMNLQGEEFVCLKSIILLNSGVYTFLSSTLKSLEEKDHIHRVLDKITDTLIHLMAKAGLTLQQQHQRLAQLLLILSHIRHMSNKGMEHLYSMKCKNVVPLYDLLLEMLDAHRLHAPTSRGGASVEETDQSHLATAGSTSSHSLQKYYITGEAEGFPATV
Chain of Ubiquitin carboxyl-terminal hydrolase 1 (Homo sapiens) (O94782 whole entry, looked up): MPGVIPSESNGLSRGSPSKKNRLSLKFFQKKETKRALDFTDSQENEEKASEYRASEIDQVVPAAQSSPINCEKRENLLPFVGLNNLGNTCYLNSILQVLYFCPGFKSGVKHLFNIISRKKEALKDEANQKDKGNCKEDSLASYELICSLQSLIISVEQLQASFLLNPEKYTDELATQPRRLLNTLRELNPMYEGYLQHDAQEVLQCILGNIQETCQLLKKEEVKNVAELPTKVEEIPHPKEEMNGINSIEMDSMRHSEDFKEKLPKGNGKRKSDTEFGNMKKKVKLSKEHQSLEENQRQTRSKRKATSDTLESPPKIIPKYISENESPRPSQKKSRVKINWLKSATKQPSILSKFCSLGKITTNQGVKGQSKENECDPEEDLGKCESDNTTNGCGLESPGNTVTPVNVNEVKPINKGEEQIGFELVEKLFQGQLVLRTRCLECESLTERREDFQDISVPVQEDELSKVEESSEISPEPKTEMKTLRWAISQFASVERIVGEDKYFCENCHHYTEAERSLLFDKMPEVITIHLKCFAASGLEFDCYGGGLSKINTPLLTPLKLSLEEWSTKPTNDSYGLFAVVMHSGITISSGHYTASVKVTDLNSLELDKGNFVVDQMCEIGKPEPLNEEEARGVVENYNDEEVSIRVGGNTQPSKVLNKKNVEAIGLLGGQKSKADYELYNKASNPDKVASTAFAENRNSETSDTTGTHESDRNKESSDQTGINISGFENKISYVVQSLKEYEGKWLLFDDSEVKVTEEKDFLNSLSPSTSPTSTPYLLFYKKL
Chain of Peroxisome proliferator-activated receptor gamma (Homo sapiens) (P37231 whole entry, looked up): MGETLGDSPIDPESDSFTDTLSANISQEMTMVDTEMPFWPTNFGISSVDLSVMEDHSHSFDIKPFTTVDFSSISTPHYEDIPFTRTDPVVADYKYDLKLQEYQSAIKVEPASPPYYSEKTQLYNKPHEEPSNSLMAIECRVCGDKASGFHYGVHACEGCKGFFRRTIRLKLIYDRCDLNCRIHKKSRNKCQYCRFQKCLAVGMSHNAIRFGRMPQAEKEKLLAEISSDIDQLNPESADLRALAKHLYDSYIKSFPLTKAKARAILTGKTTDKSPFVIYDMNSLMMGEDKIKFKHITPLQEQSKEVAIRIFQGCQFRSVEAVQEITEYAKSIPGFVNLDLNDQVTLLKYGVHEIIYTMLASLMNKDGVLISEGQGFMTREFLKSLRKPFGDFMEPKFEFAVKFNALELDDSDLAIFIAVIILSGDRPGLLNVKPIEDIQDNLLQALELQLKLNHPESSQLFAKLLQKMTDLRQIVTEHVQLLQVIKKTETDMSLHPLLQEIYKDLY
Chain of Glucocorticoid receptor (Homo sapiens) (P04150 whole entry, looked up): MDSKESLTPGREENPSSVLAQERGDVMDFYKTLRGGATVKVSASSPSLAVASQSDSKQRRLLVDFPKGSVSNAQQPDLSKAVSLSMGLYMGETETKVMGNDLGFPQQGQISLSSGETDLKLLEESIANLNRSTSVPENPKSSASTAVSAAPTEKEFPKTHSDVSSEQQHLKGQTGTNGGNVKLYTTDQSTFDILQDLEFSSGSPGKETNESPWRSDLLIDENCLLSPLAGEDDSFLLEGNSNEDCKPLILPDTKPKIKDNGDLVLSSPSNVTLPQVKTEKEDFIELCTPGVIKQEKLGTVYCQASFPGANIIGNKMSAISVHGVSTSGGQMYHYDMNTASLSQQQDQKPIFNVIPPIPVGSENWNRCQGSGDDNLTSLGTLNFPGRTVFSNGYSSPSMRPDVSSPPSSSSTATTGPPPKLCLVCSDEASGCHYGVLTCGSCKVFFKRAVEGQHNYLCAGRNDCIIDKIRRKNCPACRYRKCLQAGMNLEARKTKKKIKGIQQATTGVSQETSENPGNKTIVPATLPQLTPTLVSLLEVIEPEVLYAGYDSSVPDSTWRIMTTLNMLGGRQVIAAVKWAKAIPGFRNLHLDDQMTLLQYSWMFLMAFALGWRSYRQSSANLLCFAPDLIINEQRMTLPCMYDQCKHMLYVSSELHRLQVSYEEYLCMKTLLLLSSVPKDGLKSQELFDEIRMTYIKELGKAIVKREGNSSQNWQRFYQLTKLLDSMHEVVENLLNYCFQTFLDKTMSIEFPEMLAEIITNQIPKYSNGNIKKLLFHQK
Chain of Vitamin D3 receptor (Homo sapiens) (P11473 whole entry, looked up): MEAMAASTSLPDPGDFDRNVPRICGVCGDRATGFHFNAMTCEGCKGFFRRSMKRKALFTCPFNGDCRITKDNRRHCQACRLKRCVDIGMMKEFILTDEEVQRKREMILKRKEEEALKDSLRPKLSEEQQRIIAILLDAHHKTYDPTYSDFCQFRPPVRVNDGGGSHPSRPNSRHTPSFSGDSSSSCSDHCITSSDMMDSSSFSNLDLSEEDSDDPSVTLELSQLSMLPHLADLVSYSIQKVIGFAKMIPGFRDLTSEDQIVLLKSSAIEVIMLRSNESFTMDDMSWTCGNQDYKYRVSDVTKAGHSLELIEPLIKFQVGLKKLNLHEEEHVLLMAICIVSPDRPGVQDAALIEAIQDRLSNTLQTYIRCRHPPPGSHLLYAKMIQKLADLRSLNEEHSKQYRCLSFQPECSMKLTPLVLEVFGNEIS
Chain of Bile acid receptor (Homo sapiens) (Q96RI1 whole entry, looked up): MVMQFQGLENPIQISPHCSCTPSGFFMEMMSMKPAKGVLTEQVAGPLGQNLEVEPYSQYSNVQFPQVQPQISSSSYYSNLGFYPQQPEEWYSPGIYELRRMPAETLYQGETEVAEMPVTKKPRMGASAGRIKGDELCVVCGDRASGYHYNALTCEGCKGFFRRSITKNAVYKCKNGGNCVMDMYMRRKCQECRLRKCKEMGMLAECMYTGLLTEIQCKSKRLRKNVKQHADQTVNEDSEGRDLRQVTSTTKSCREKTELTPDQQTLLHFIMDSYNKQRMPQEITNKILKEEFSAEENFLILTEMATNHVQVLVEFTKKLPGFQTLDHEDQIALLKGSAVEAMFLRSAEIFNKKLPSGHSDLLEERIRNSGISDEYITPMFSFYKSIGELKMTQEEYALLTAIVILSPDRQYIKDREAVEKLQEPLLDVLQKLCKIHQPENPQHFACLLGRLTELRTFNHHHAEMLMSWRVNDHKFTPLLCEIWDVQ
Chain of Phosphoglycerate kinase, glycosomal (Trypanosoma brucei brucei) (P07378 whole entry, looked up): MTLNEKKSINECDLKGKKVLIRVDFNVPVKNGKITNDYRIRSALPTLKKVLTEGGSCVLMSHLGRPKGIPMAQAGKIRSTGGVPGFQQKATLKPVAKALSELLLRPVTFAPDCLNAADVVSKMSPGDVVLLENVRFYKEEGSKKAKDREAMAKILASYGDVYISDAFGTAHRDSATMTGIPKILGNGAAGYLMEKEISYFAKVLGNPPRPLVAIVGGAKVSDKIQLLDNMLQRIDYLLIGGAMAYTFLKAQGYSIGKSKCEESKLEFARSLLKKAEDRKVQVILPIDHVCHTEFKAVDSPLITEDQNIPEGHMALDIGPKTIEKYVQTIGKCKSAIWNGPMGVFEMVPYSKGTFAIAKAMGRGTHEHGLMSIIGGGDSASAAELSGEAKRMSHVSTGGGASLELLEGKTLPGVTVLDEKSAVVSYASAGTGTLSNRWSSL
Chain of phosphoglycerate mutase (Leishmania major) (Q4Q090 1-553): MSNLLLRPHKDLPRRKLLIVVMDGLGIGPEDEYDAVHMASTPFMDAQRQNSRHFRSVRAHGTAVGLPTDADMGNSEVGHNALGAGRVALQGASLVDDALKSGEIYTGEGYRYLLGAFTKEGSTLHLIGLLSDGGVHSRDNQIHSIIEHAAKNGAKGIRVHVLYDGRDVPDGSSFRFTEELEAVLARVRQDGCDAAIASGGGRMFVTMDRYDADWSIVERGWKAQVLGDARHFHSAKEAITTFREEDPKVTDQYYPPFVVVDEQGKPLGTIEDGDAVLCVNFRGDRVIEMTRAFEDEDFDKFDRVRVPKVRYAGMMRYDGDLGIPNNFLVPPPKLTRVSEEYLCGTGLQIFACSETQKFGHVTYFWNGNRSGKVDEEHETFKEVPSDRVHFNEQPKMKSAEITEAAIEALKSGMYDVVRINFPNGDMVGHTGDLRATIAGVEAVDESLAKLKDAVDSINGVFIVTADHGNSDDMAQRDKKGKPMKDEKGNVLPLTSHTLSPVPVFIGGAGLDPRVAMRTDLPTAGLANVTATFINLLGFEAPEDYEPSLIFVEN
Chain of Peptidyl-prolyl cis-trans isomerase NIMA-interacting 1 (Homo sapiens) (Q13526 whole entry, looked up): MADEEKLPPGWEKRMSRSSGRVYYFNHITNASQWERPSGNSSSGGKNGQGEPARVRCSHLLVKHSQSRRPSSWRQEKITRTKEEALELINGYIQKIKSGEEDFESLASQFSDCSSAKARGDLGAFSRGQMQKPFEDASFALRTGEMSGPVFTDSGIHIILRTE

Regarding `C[N+](C)(C)CC(=O)O`, the compound was classed as inactive in [1], in experiment [2] and in [3]. For the same compound, the Potency entry in experiment [4] and in [5] was “inactive” throughout.

For `O=c1c(O)c(-c2ccc(O)cc2)oc2cc(O)cc(O)c12`, in experiment [6], the outcome was inactive. The activation in experiment [7] was -2.66% (inactive) and -3.79% (inactive). The max response in [8] is -17.2% and 39.5%. Also, in [9], the Potency entry is “inactive”.

Turning to `COc1cc2ncnc(Nc3ccc(F)c(Cl)c3)c2cc1OCCCN1CCOCC1`, in experiment [10], the Potency entry is “inactive”.

Consider `O=c1[nH]cnc2c1ncn2[C@H]1CC[C@@H](CO)O1`, for which the Potency entry in [10], in [11] and in experiment [13] was “inactive” in each case. Further, the outcome in experiment [12] and in experiment [14] was inactive. In addition, the activation in [7] was 10.5% (inactive) and 6.23% (inactive). In addition, in [8], the max response worked out at 45.2%.

For the compound `O=C(O)Cc1cccc2ccccc12`, the Potency result in experiment [10] and in experiment [9] was “inactive” in each case. In addition, the outcome in experiment [6], in experiment [15] and in experiment [16] was inactive. Also, the max response in experiment [8] was 10.6% and 0.107%.

Consider `COCCCCC(=NOCCN)c1ccc(C(F)(F)F)cc1`, for which the Potency entry in experiment [10] is “inactive”.
